The record followed here is the supplement of paper PMC11417369.

In all, about 25,000 sequences were measured (“ln(normalized median fluorescence intensity)”: median about 6.7, highest 2% from about 10 on). The full list was thinned out, with the highest values kept by preference.

The assay deals with PfHDP1 homeodomain (GST-tagged). Nature of the assay: gcPBM binding intensity (ln(normalized median fluorescence intensity)); higher = stronger DNA binding. An outline of the steps:
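The binding buffer was 1× PBS containing 1% milk, 0.2 mg/ml BSA, 0.5% salmon testes DNA and 0.03% Triton X-100. In it, GST-tagged P. falciparum DNA-binding domains expressed in E. coli were applied for 1 h to an Agilent 4 × 180k array of primer-extended double-stranded 36-bp intergenic genomic probes plus negative controls. Binding intensity, read with Alexa488 anti-GST antibody and a 488 nm scan, is the highest Masliner-normalised natural-log median intensity across replicate spots of either probe orientation.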
Take “TAAAGATATAAATGCACACGTATTAAAAAAAAAATA [CACACA_site952]”: the “gcPBM binding intensity (ln)” value turned out to be 9.54.

Take “AGATAAAATATATATGCACACACATATATATTTCAT [CACACA_site9183]”: the “gcPBM binding intensity (ln)” value came to 9.16. Next, “AATTATATATAAAGAAGTACTATTTCAAGGAGTTTT [XGTACX_site3837]”: 6.34; “TTAATACATATATATATATTATATATATATATATAT [TGCATGCA_negctrl_site177]”: 8.89.

ATAATATCTTTATGTGTGCACATATATATATATATA: the “gcPBM binding intensity (ln)” value is 10.5.

For the sequence TAAGATATAAAAAATGTGCACATTAAAGTATTAATT, the “gcPBM binding intensity (ln)” value amounted to 10.5.

For “ATAACCTAATAATACACACACATGAATATATATAAT [CACACA_site4689]”, the “gcPBM binding intensity (ln)” value was 7.17. Next, “AAATCGTGCACGGACACATGCAGTAGCCGAGAATTA [TGCATGCA_site733]”: 11.1. “TGGGAAAAAATATATGCACACCCCCCAAAAAAAAAA [CACACA_site8696]”: the “gcPBM binding intensity (ln)” value came out at 10.6. As for “GTTGTTATATAAAATTGTACATAAAAAACAAAATAT [XGTACX_site5313]”, the “gcPBM binding intensity (ln)” value was determined as 6.8.

As to “TTACATAATATATGTACACACGCAAATACTTAGAAT [CACACA_site320]”, the “gcPBM binding intensity (ln)” value turned out to be 6.63.

Take “ACACATATGCATATATGTACATAATATATTAAACTT [XGTACX_site5975]”: the “gcPBM binding intensity (ln)” value came to 6.76. On to “CAAAATATTTTTATAACACACATATATAGAATGTGC [CACACA_site1145]”, for which the “gcPBM binding intensity (ln)” value came out at 6.34. The same measure for “CATTATAAAAAATAAAAAAGAAATAATTGTATATGC [CACACA_negctrl_site478]”: 6.62; for “CACACGCACGAACACACACACACACGCGCACATATA [CACACA_site6304]”: 8.54. For the sequence “GAAAAGCATAGATGCACACATATATATATATATATA [CACACA_site2169]”, the “gcPBM binding intensity (ln)” value was found to be 9.77. Turning to “AAATAATTATTTATCACACATATGTATTTATATATA [CACACA_site4589]”, the “gcPBM binding intensity (ln)” value amounted to 6.66. For the sequence “AAAAAATTATAAAAGTGTACATATATATATATATAT [XGTACX_site154]”, the “gcPBM binding intensity (ln)” value amounted to 9.48. Next, “TTTTTATATTTCAACATATCACAATTTTATATATCT [CACACA_negctrl_site178]”: 6.43; GTTTATTTATTTTATGTGCACATATAACAAAAAAAA: 10.7; “ATCCTTAATATGAACACACAAATATATTGCACATAT [CACACA_site6230]”: 10.9.

Regarding “AATGAATCCTTATATACACACATTATTATATTATAT [CACACA_site3108]”, the “gcPBM binding intensity (ln)” value turned out to be 7.23. Next, “TTATATTTTACAAATGCACACATAATTTTTTTTTTT [CACACA_site8890]”: 9.76.

Take “ATATATATATATATATGTACATACATACATAGAACT [XGTACX_site2214]”: the “gcPBM binding intensity (ln)” value was 9.21. Next, “AGATATATAAATATTACACACTATATATCTATTTAT [CACACA_site6466]”: 6.64; “TTTTTGAGTGCACATACACACAGACATACATTTAAA [CACACA_site5813]”: 10.4. Next, “CACTTAAAAAAAATACGTACACATATATATATATAT [XGTACX_site2054]”: 9.39; “TCGTATATGGATTTTGCACACAATTTTAATTTAAAT [CACACA_site4635]”: 10.7. With “ATATATATTAAAAATAGTACATATAATAAAAATCAT [XGTACX_site4265]”, the “gcPBM binding intensity (ln)” value turned out to be 6.57.

For “GAACACTAATAATGTTGTACACGTAATTATATATTT [XGTACX_site777]”, the “gcPBM binding intensity (ln)” value was 6.53. Next, “AATTGTTAATGGTACGAACACACATATAAAGATGCA [CACACA_site2043]”: 6.76; “ATAAAAATATAAACATGTACATAAAAATCTATATAT [XGTACX_site405]”: 6.72; “GATGATACACAGGTGTTGCACTTAAATGCAGTTCTT [GTGCAC_site9627]”: 8.13. The same measure for TTTTTTAAATTTAAAGTGCATTATTATATATTTGTA: 8.5; for “TATATGAAAATGTTCATACACACATAAAAAAAAAAA [CACACA_site3237]”: 6.41. Next, “TCCAATTCTTTATTTTGTACACATTATGTGCATATG [XGTACX_site6290]”: 10.9; “TCATACAATATTAAATGTACATATATATATATATAT [XGTACX_site8828]”: 9.25. “TATCATATATAAAGAGGTACGTAAGAATAGAAAATT [XGTACX_site798]”: the “gcPBM binding intensity (ln)” value was determined as 7.27. For the sequence ACCCATTTTAATTTAGTGCACATTTTACCTTTATAC, the “gcPBM binding intensity (ln)” value is 10.1. Next, ATTATATTTATGTTGGTGCATTATACATGAAATTTA: 10.5.

For “ATAGGCACTTTTTGCACACGTATGAATAACAAAATA [CACACA_site5069]”, the “gcPBM binding intensity (ln)” value turned out to be 10.4. Next, “GTAATTTTTTTCTATACACACATATATATAATATAT [CACACA_site2655]”: 7.08; “AATTTAATATAATGCACACATAAAAAAAAATTCAAA [CACACA_site2062]”: 10.5.

For the sequence “ACTAGACAAAATATAATGCACACTATTATTTTTATT [CACACA_site2726]”, the “gcPBM binding intensity (ln)” value amounted to 10.6. The same measure for “TTGTATTATATTGTATTATGTTTAAATGAAAAAAAA [CACACA_negctrl_site662]”: 6.46; for “CATATTTTGTGAAAAAGTACATATATATATATATAT [XGTACX_site6295]”: 9.38. Next, “TTTTTCATAAAACACACACACAAAAATAATGTGGAA [CACACA_site3687]”: 6.56; ATTCATTTACCAATGGTGCAATATATTTTTATAATG: 10.3. The same measure for “TTAGTATATACATTTGCACACATTATTTTTTAACAT [CACACA_site2618]”: 10.5.

Regarding “AAAAAAAAAAAATGCACACATATATTTCCATATACA [CACACA_site1471]”, the “gcPBM binding intensity (ln)” value was 9.96. Next, “TATAATTTAAAATACACACACATATATATAATATAT [CACACA_site2000]”: 6.76; “AAACATAAAGAAAAAAAAAATATATATTTATTTATT [GTGCAC_negctrl_site357]”: 6.33. Next, “TATTATTTAATCAAATGTACATAGAAAATGTATGTA [XGTACX_site4433]”: 6.21. Next, “CAGATAAGATTTTGTGGTACTATTTATTAAATTAGA [XGTACX_site2644]”: 6.06; “TAATGTATTATATTTTGTTTTCTTCCACCAAAAAAA [XGTACX_negctrl_site64]”: 6.41. Regarding “TATATATTTTCTTTTGCACACTGTTTTCCTTTTTTT [CACACA_site2739]”, the “gcPBM binding intensity (ln)” value was found to be 10.2. Turning to “GAATATAATCTGTATTGTACGAAAGTTGAACACTTG [XGTACX_site8895]”, the “gcPBM binding intensity (ln)” value worked out at 6.3. Next, “TTCTTTTCAGAAGGAAAGAATTATAACATATCATAA [XGTACX_negctrl_site548]”: 6.13. As for “TTTGTTTTTTTGAGAGTGCAATATATATAAAAAGGG [GTGCAC_site9691]”, the “gcPBM binding intensity (ln)” value worked out at 9.35. As to “AAAAGATAATTATGCACACACACACCCAGACACAAC [CACACA_site5428]”, the “gcPBM binding intensity (ln)” value amounted to 10.4.
